Here are results for 86 sequences from the supplement of paper PMC3334620.

The full ranking holds about 33,000 sequences; the median of “E-score (-0.5 to 0.5)” is about -0.016, and the highest 2% start at about 0.3. This is one part of a sample in which the highest values are shown more often than they occur.

The assay deals with T1, Yer184c (UniProt P39961).
T1 sequence: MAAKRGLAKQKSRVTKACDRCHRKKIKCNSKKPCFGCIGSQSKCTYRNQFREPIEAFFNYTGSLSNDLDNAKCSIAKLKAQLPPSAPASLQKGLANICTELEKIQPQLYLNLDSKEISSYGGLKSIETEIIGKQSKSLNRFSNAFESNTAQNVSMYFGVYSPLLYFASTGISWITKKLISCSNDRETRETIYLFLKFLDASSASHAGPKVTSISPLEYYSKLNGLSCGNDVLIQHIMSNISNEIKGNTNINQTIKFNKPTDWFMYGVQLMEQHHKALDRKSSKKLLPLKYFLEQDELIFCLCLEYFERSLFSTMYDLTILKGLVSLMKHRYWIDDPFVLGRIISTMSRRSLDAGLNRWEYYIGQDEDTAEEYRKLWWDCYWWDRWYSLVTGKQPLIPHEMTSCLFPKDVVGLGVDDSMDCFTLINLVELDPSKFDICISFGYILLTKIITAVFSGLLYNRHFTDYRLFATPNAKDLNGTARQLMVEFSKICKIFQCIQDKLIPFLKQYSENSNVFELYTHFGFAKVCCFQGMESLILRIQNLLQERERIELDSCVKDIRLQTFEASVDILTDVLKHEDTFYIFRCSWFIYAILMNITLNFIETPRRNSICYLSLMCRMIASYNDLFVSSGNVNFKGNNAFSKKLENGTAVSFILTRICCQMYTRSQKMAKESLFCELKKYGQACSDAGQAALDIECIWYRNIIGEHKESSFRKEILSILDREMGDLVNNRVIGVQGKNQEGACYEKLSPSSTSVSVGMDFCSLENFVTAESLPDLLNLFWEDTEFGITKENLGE
As to the kind of experiment: PBM E-score (8-mer binding enrichment) (E-score (-0.5 to 0.5)); higher = stronger / more preferred TF binding. As to conditions: protein concentration: 100 nM; construct: GST-full length. How it is done:
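Universal 'all 10-mer' protein binding microarrays (Agilent AMADID 015681) probed with GST-tagged S. cerevisiae TFs (full-length or DBD) made by in vitro transcription/translation (PURExpress), about 100-200 nM. Bound TF was detected with fluorescent anti-GST. Each ungapped 8-mer (which stands for itself and its reverse complement) is scored by the PBM enrichment score (E-score), a modified Wilcoxon-Mann-Whitney statistic from -0.5 to +0.5, computed with the Universal PBM Analysis Suite. Scale: above 0.35 generally sequence-specific binding.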
Consider TGGCTCAA, for which the “PBM E-score” value is -0.0833.
Take ATGGAAAA: the “PBM E-score” value stood at 0.158.
Next, CGTCTACC: 0.0232; AGTCTGAG: -0.14; AATTACCT: 0.0235.
Under ATCCTTGA stands 0.0411; under CCGACTTC, -0.243; under ATGCCGTG, 0.115.
As for ACAGAACT, the “PBM E-score” value was 0.116.
Under CCAGCCCA stands -0.258; under AAGGCCGT, 0.156; under CGCCGGTA, 0.216.
Consider GCGGAACA, for which the “PBM E-score” value is 0.237.
On to CGCCCGGC, for which the “PBM E-score” value was 0.213.
For AACTCCGT, the “PBM E-score” value was 0.222.
Next, CGGTACCA: 0.0778; CCGGCACA: 0.314.
Next, CTTCCGCA: 0.068.
Next, CGGAATAC: 0.353; AAGCGCCG: 0.373; ATCCCCGG: 0.185.
As to CCGGCCGA, the “PBM E-score” value stood at 0.431.
For CCTTAAGG, the “PBM E-score” value turned out to be -0.0623.
In the case of ATTTTAGA, the “PBM E-score” value is 0.0124.
Under CTCACCCA stands -0.0925; under CCGCCGCC, 0.0576; under GCGAATGA, 0.149.
In the case of CAATGCCG, the “PBM E-score” value is 0.22.
Take GGAGTAAA: the “PBM E-score” value was determined as 0.134.
For the sequence CCTTGCTC, the “PBM E-score” value is -0.141.
Next, ATCTTCGA: -0.0159.
As to ATAGAATC, the “PBM E-score” value is 0.128.
With GCGGCGCC, the “PBM E-score” value was found to be 0.299.
Under TACGTCTA stands -0.127; under GTCTTTCA, -0.0723.
With TACGGAAA, the “PBM E-score” value was 0.362.
Next, ATAGAACA: -0.0179; GAGGAGCA: -0.0781; CCGGTAAG: 0.369.
Under CGCGGAGA stands 0.308; under AGCACTCG, -0.0898.
Under AGACCGAT stands 0.0681.
Consider CTCGGCTC, for which the “PBM E-score” value amounted to 0.237.
On to CGGGCCGC, for which the “PBM E-score” value is 0.137.
For the sequence CCGGCCTA, the “PBM E-score” value amounted to 0.28.
Under CACGGGGC stands -0.0464; under ATCCGTTC, 0.29; under GTCTCGGA, 0.227.
GTGCCGAA: the “PBM E-score” value was found to be 0.387.
Consider GAAGTAGC, for which the “PBM E-score” value was -0.00548.
As for CACAAGCC, the “PBM E-score” value is -0.0115.
Next, GGGCATGA: -0.275; GACGGATA: 0.125.
Next, GCACTACA: -0.142; ACGGAAAG: 0.231; CCGCGCGC: 0.154.
Under AGGTTAAC stands -0.037.
On to GTGCCGGA, for which the “PBM E-score” value was 0.305.
For TAGCACGA, the “PBM E-score” value is 0.0455.
Under GCGCGGGA stands 0.0199; under AATCGGCC, 0.146.
Next, ATTCGGCG: 0.282; GGTCGGAA: 0.225; GCCCATCC: -0.224.
With ATTTTCCC, the “PBM E-score” value amounted to 0.00872.
As for ACGAACTA, the “PBM E-score” value came to 0.157.
As for GGCCGAGA, the “PBM E-score” value is 0.348.
In the case of AACATCGA, the “PBM E-score” value is 0.0284.
Next, ATTCCGTG: 0.313; CCTATCGA: -0.107.
In the case of ATCTCCGG, the “PBM E-score” value came out at 0.435.
Under ATCCCATG stands -0.297; under CCGGATAG, 0.342.
Next, ATATGGTG: -0.0255; TCGTACCA: 0.099.
Next, AAGGCCGC: 0.051.
As for ACTCTGGC, the “PBM E-score” value came out at -0.105.
Under TTGATAAA stands 0.329.
Under AACAATAT stands 0.352; under GGGTTAAA, -0.0167.
Next, GGCTGAAC: 0.0871; ACTTATAA: 0.221; CCCCGCGA: -0.0621.
Regarding TATCTGAA, the “PBM E-score” value turned out to be 0.108.
Under GACGGAAC stands 0.125; under ATCCGAAT, 0.419.
